Structures are written as SMILES. Inconclusive results are not listed. Activity calls are given as the source filed them. Calls follow the shape of the dose curve; as a rule, active = well fitted curve in the direction sought with a large enough effect; inconclusive = small, poorly fitted or top-dose-only effect, or another doubt; inactive = no such curve, though single readings can be large; an effect the other way counts as inactive or inconclusive.

Test [1] deals with Zika virus NS2B-NS3 protease (unlinked complex). Briefly: Primary screen GU Rhodamine qHTS for Zika virus inhibitors: Unlinked NS2B-NS3 protease assay (AID 1347159). Also: nearly all actives have a fitted effect of over 60% in size. Also: potency is read from the fitted curve at half-maximal effect. In short, it runs like this: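 Buffer 10 mM Tris-HCl pH 8.0, 0.01% Tween 20. Unlinked protease 25 nM; compound preincubation 15 min, RT, protected from light. Substrate Rhod110, 1.5 microM; ~15% conversion in 15 min.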
Background: qHTS replaces the single test concentration by a dilution series.

The subject of test [2] is Zika virus NS2B-NS3 protease (linked construct). Briefly: Primary screen NINDS Rhodamine qHTS for Zika virus inhibitors (AID 1347160). Also: nearly all actives have a fitted effect of over 55% in size. As to conditions: outcome: dose series up to 57.1 µM unless noted. The method, boiled down: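 Aprotinin served as in-plate control. Conditions: 25 nM linked NS2B-NS3, pH 8.0 Tris buffer, titrated compounds, 15 min preincubation and 15 min reaction with 1.5 microM Rhod110 substrate at room temperature.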

Test [3] is described as follows: Confirmatory screen NINDS Rhodamine qHTS for Zika virus inhibitors (AID 1347161).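 Also: purified Zika NS2B-NS3 protease with linked NS2B cofactor domain and Rhodamine110 peptide substrate; nearly all actives have a fitted effect of over 60% in size.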 The method, boiled down:
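Rhodamine110-peptide cleavage (1.5 µM substrate) by 25 nM linked NS2B-NS3 enzyme at pH 8.0 (Tris, Tween 20), after 15 min RT preincubation with compounds; 15-min fluorescence change normalized to controls and Hill-fitted.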

A short description of test [4]: Vero cells viability qHTS for Zika virus inhibitors (AID 1347167). Also: potency is read from the fitted curve at half-maximal effect. In short, it runs like this:
(§1)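 To flag cytotoxic protease inhibitors, viability is measured by ATP-dependent luminescence (CellTiter Glo) after cells attached overnight receive compound for 24 to 48 hours in DMEM with 4% FBS.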

Test [5] in a line: HepG2 cells viability qHTS for Zika virus inhibitors (AID 1347168). The method, boiled down:
as §1

Test [6] in a line: Tertiary RLuc qRT-PCR qHTS assay for Zika virus inhibitors (AID 1347169). Also: nearly all actives have a fitted effect of over 55% in size. Also: potency is read from the fitted curve at half-maximal effect. In short, it runs like this:
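Orthogonal cell-based infection assay using recombinant ZIKV-RLuc (Cambodian) in Vero cells; compound added prior to virus at MOI 1-2. Incubation lasts 48-72 hrs at 37 degrees C before live-cell Renilla substrate is added and luminescence measured.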
In general terms: Quantitative PCR measures a nucleic acid by following its amplification.

The subject of test [7] is Zika virus NS2B-NS3 protease (linked construct). Briefly: 384 well plate NINDS Rhodamine confirmatory qHTS for Zika virus inhibitors (AID 1347164). Also: potency is read from the fitted curve at half-maximal effect; nearly all actives have a fitted effect of over 65% in size. In short, it runs like this: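 Compounds are incubated about 15 minutes with linked protease (5, 30 or 60 nM final). Rhodamine 110-tagged Ac-LKRR substrate (10 microM final) is added and fluorescence measured after 25 minutes.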

Test [8] deals with Lysine-specific demethylase 5B (Homo sapiens) (UniProt Q9UGL1). The test can be described thus: Optimization screen for KDM5B Histone Demethylases FDH coupled qHTS against the LOPAC library (AID 1347166). In short, it runs like this:
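KDM5BDeltaAP (200nM final) in 50mM HEPES pH 7.5, 0.01% Tween-20 was preincubated with compound for 10 min at room temperature. A substrate mix of 12.5uM H3K4Me3, 25uM a-ketoglutarate, ascorbate, Fe2+, NAD+ and formaldehyde dehydrogenase was then added. NADH fluorescence (340/450 nm) was read initially and after 30 min.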

A short description of test [9]: OV-KATE Cancer Cell Toxicity qHTS against the NCATS CANVASS Library (AID 1347345). The method, boiled down:
(§2)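 Cells were seeded at 1000 per well, allowed 4 h at 37 degrees C/5% CO2, then pin-treated with an 11-point compound series. After 72 h, viability was read as CellTiter-Glo luminescence following 15min at room temperature.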

Test [10] can be described thus: HPAF-II Cancer Cell Toxicity qHTS against the NCATS CANVASS Library (AID 1347346). Also: potency is read from the fitted curve at half-maximal effect; nearly all actives have a fitted effect of over 55% in size. As to conditions: HPAF-II viability, CellTiter-Glo ATP luminescence, 72 h. In short, it runs like this:
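Cytotoxicity read-out was CellTiter-Glo luminescence after 72 h at 37 degrees C exposure of HPAF-II cells (1000/well) to compounds in an 11-point titration.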

Test [11] is described as follows: UWB1.289 Cancer Cell Toxicity qHTS against the NCATS CANVASS Library (AID 1347347). Also: nearly all actives have a fitted effect of over 60% in size. The method, boiled down:
as §2

Test [12] is described as follows: OV-SAHO Cancer Cell Toxicity qHTS against the NCATS CANVASS Library (AID 1347348). Also: nearly all actives have a fitted effect of over 55% in size. The method, boiled down: as §2
Test [13] in a line: SW1088 Cancer Cell Toxicity qHTS against the NCATS CANVASS Library (AID 1347350). Also: nearly all actives have a fitted effect of over 75% in size. Particulars: SW1088 viability, CellTiter-Glo luminescence, 72 h; at 38.3 µM (top of the series). In short, it runs like this:
as §2

Test [14] is described as follows: U-118MG Cancer Cell Toxicity qHTS against the NCATS CANVASS Library (AID 1347351). The method, boiled down: as §2
Test [15] is described as follows: COV-362 Cancer Cell Toxicity qHTS against the NCATS CANVASS Library (AID 1347352). In short, it runs like this: (§3)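 Toxicity was measured as CellTiter-Glo luminescence after 72 h exposure to an 11-point compound series. Compound was added to 1000 cells/well 4 h after seeding.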
A short description of test [16]: A2780 Cisplatin Sensitive Ovarian Cancer Cell Toxicity qHTS against the NCATS CANVASS Library (AID 1347353). Also: nearly all actives have a fitted effect of over 60% in size. Particulars: A2780 ovarian cancer viability, ATPLite luminescence, 72 h; at 46.1 µM (top of the series). The method, boiled down: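 Cisplatin-sensitive A2780 ovarian cells (750/well) received compound in 11 concentrations, and were incubated 72 h at 37 °C. ATP content was measured by ATPLite luminescence; bortezomib served as control.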

A short description of test [17]: UWB1.289-WTBRCA1 Cancer Cell Toxicity qHTS against the NCATS CANVASS Library (AID 1347354). The method, boiled down: as §3
Test [18] is described as follows: HEK-293 Cancer Cell Toxicity qHTS against the NCATS CANVASS Library (AID 1347355). Also: nearly all actives have a fitted effect of over 65% in size. As to conditions: HEK-293 viability, CellTiter-Glo luminescence, 72 h; at 46.1 µM (top of the series). In short, it runs like this: as §3
The nature of test [19]: HPAF-II 24hr Apoptosis Induction qHTS against the NCATS CANVASS Library (AID 1347356). In short, it runs like this: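 Caspase-Glo 3/7 luminescence, read after 15 min room-temperature development, measures apoptosis in HPAF-II cells treated 24 h at 37 degrees C with an 11-point concentration series; 500 cells/well; doxorubicin control.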
Test [20] deals with Zika virus NS2B-NS3 protease (linked). Briefly: 384 well plate NINDS AMC confirmatory qHTS for Zika virus inhibitors (AID 1347163). Also: potency is read from the fitted curve at half-maximal effect; nearly all actives have a fitted effect of over 50% in size. In short, it runs like this: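 Fluorescence at 355/460 nm was read after 25 minutes of cleavage of 30 microM Ac-VKTGKR-AMC at room temperature, in the dark. Before substrate addition, compounds (up to 1 mM final) sat ~15 minutes with 5, 30 or 60 nM linked protease. Signals were normalized to no-enzyme and no-inhibitor wells.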

Chain of Lysine-specific demethylase 5B (Homo sapiens) (Q9UGL1 whole entry, looked up): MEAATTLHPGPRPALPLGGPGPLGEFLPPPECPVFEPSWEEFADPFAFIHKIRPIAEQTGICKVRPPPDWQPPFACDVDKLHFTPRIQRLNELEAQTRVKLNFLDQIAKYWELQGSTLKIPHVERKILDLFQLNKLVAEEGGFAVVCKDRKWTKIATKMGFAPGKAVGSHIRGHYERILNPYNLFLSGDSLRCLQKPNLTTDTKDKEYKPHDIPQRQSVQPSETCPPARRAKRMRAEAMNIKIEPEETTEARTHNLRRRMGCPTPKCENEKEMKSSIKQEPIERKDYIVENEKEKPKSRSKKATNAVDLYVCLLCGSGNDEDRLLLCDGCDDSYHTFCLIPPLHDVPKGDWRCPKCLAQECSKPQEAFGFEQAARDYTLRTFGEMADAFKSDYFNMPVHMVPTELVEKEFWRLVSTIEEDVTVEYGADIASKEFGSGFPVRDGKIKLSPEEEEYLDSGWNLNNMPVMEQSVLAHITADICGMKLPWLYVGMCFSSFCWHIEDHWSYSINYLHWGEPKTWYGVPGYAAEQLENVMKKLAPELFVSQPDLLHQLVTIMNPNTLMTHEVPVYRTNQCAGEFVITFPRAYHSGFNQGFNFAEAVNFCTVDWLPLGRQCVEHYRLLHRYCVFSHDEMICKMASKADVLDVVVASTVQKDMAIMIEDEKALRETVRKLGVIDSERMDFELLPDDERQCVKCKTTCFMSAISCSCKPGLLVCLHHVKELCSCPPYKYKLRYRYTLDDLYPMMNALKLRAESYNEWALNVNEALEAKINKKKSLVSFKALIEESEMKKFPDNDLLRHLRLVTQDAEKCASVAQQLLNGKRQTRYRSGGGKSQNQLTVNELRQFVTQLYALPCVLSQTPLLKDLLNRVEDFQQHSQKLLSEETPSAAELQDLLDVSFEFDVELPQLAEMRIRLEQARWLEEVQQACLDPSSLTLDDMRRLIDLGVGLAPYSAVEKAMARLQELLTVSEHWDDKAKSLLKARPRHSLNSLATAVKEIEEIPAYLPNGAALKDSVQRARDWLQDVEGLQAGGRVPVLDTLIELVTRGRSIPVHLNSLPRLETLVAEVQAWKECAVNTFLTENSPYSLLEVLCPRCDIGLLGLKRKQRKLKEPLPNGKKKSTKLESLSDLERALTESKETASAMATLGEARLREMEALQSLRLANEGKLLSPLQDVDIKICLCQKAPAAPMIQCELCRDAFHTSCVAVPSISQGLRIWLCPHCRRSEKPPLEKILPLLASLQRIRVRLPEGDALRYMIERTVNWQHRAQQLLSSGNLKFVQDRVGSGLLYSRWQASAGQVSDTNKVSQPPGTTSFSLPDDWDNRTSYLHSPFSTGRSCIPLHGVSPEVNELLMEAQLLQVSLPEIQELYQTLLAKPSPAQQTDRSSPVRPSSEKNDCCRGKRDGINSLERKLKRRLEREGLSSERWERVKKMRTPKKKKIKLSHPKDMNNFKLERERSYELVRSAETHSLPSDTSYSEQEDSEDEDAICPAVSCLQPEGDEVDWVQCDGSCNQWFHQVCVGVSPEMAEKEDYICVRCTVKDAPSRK

Take `CNCCCC12CCC(c3ccccc31)c1ccccc12`: the Potency result in test [1] is “inactive”. Moreover, the molecule was classed as inactive in test [2].
For `CC[C@@]1(O)C(=O)OCc2c1cc1n(c2=O)Cc2cc3c(CN(C)C)c(O)ccc3nc2-1`, in test [1], the Potency was 20 µM (active).
Consider `Cc1cnc(C(=O)NCCc2ccc(S(=O)(=O)NC(=O)NC3CCCCC3)cc2)cn1`, for which the Potency result in [3], in test [4] and in test [6] was “inactive” each time. Besides, the result in [5] was inactive.
Take `CS(=O)(=O)CCNCc1ccc(-c2ccc3ncnc(Nc4ccc(OCc5cccc(F)c5)c(Cl)c4)c3c2)o1`: the call in [2] was inactive.
As to `O=C1Cc2cc(CCN3CCN(c4nsc5ccccc45)CC3)c(Cl)cc2N1`, the Potency entry in test [1], in test [3], in test [4] and in test [6] was “inactive” in each case. For the same molecule, the result in [2] and in test [5] was inactive. Further, the Potency in test [7] is 2.82 µM (active).
Consider `CCC1(c2ccccc2)C(=O)NCNC1=O`, for which the call in [8] was inactive.
With `CC1COc2c(N3CCN(C)CC3)c(F)cc3c(=O)c(C(=O)O)cn1c23` (stereo not given), the Potency result in [3], in test [4] and in test [6] was “inactive” in each case. Moreover, the outcome in test [5] was inactive.
`O=C(c1ccc(F)cc1)C1CCN(CCn2c(=O)[nH]c3ccccc3c2=O)CC1`: the Potency result in test [1], in test [3], in test [4] and in test [6] was “inactive” in each case. Also, the outcome in test [2] and in test [5] was inactive.
As for `Clc1ccc2c(c1)C(N1CCNCC1)=Nc1ccccc1O2`, the Potency result in [1] was “inactive”. Moreover, the molecule was called inactive in [2].
With `COc1ccc2[nH]cc(CCNC(C)=O)c2c1`, the molecule was called inactive in test [2], in test [9], in test [11], in test [12], in test [13] and in [14]. The molecule was called inactive in [15], in [16], in test [17], in [18] and in test [19]. In addition, the Potency in [10] was 5.95 µM (active).
In the case of `O=C(Nc1ccc([N+](=O)[O-])cc1Cl)c1cc(Cl)ccc1O`, the Potency in test [20] was 20 µM (active); in [7] it was 7.94 µM (active); in test [4], 0.415 µM (active); in test [6], 0.294 µM (active). Further, in test [8], the outcome was inactive.

The record behind these values is PubChem BioAssay (NCATS).
